Assay outcomes: PubChem, The Scripps Research Institute Molecular Screening Center
SRC2 inh = inhibition of GAL4-SRC2 driven luciferase reporter, primary screen, SRC2 inhibitor project, cell-based, luminescence | Nuclear receptor coactivator 2 (Homo sapiens), Q15596 | HEK293 GAL4-SRC2 luciferase reporter | inhibition, % at 9 µM | hit rate 0.17% among 370,000 | AID 651957, 2012;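 active = inhibition above the mean inhibition of all tested compounds plus 3 SD, set per campaign, cut at about 52% in these data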
NR2F2 inh = NR2F2 transcriptional activity inhibitors, primary screen, cell-based, luciferase reporter, HEK293T, luminescence; COUP transcription factor 2 (Homo sapiens), P24468; HEK293T NGFI-A luciferase reporter; inhibition, % at 8.6 µM; hit rate 0.7% among 370,000;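 active = inhibition above a per-plate cutoff, mean inhibition of test wells between control levels plus 3 SD, cut at about 38% in these data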;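 also: cells cotransfected with COUP-TFII expression vector driving the NGFI-A reporter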
SRC3 inh = SRC3 coactivator transcriptional activity inhibitors, primary screen, cell-based, luminescence. HEK293 GAL4-SRC3 luciferase reporter. inhibition, % at 3.6 µM. hit rate 0.17% among 360,000. Nuclear receptor coactivator 3 (Homo sapiens), Q9Y6Q9. AID 588352, 2011;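 active = inhibition above a per-campaign cutoff, the mean of all compounds plus 3 SD, cut at about 60% in these data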;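 also: higher means less SRC3-driven luciferase light from the GAL4 reporter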
GalR3 antagonist = GalR3 antagonists in HEK293 cells, primary screen, cell-based, fluorescence readout; Galanin receptor type 3 (Homo sapiens), O60755; inhibition, % at 3 µM; hit rate 0.44% among 360,000; AID 651719, 2012; HEK293 GalR3-CNG cAMP membrane potential fluorescence; galR3 body fused to GalR1 C-terminus;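 active = inhibition above the screen-wide average plus 3 SD, cut at about 13% in these data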;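 also: forskolin and galanin both at EC90 stimulate the cells; cAMP rise reported by CNG channel membrane potential dye signal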
SRC1 inh = SRC1 coactivator transcriptional activity inhibitors, primary screen, cell-based, luminescence. Nuclear receptor coactivator 1 (Homo sapiens), Q15788. hit rate 0.12% among 360,000. HEK293 GAL4-SRC1 luciferase reporter. AID 588354, 2011. inhibition, % at 3.6 µM;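 active = inhibition above the campaign mean plus 3 SD, with each screening campaign given its own cutoff, cut at about 60% in these data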
LRH-1 inv ag = LRH-1 (NR5A2) inverse agonists, primary screen, cell-based, luminescence, HEK293T, StAR-luciferase reporter; Nuclear receptor subfamily 5 group A member 2 (Homo sapiens), O00482; LRH-1 transfected, 24 h; inhibition, % at 3.6 µM; hit rate 0.13% among 360,000; AID 602396, 2012;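 active = inhibition above the mean inhibition of all tested compounds plus 3 SD, cut at about 73% in these data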
GalR3 conf = GalR3 antagonist hit confirmation, cell-based, fluorescence, triplicate | shares compounds with GalR3 antagonist | HEK293 GalR3 CNG cAMP biosensor, membrane potential fluorescence; galR3 fused to GalR1 carboxy tail; challenged with forskolin and galanin at EC90 | inhibition, % at 3 µM | hit rate 59% among 1,600;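 active = inhibition above the primary screen's cutoff, the mean inhibition of all screened compounds plus 3 SD, cut at about 13% in these data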
CNG parental = nonspecific cAMP agonists in parental HEK-CNG cells, counter-screen for GalR3 antagonist project, cell-based, fluorescence, high throughput | activation, % at 3 µM | HEK293-CNG parental cells, cAMP membrane potential fluorescence; normalised: DMSO wells 0%, forskolin wells 100% | shares compounds with GalR3 antagonist | hit rate 10% among 1,600; in the data active = activation above about 1.3%
Gal4-VP16 ctr = Gal4-VP16 luciferase reporter inhibitors, counter-screen for COUP-TFII antagonist project, cell-based, luminescence, HEK293. inhibition, % at 8.5 µM. hit rate 25% among 2,500. shares compounds with NR2F2 inh; in the data active = inhibition above about 13%
NR2F2 inh conf = NR2F2 transcriptional activity inhibitors, confirmation, cell-based, luciferase reporter, HEK293, triplicate. hit rate 45% among 2,500. HEK293 NGFI-A luciferase reporter, luminescence. shares compounds with NR2F2 inh. inhibition, % at 8.5 µM;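 active = mean inhibition over three repeats above a set limit taken from the earlier primary screen, cut at about 38% in these data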
Hits are given with their value; . = inactive; / = not tested or not shown. Sampled rows, rich in hits. Any-hit rate of the full collection: about 1.1%.

SMILES	SRC2 inh	NR2F2 inh	SRC3 inh	GalR3 antagonist	SRC1 inh	LRH-1 inv ag	GalR3 conf	CNG parental	Gal4-VP16 ctr	NR2F2 inh conf
Fc1ccccc1-c1n[nH]c(=S)n1N=Cc1ccc(OCc2ccccc2)cc1	.	.	/	/	/	/	/	/	/	/
COc1cc2ccccc2c2c1CCCC2=O	.	.	.	/	.	.	.	.	/	/
CC(=O)N1c2ccc(S(=O)(=O)N3CCC(C(=O)Nc4cccc(C)n4)CC3)cc2CC1C (stereo not drawn)	.	54.1	.	51.4	.	.	93.7	.	.	54.2
COCCCNC(=O)C[C@H]1C[C@@]2(C(=O)OC)C(=C[C@H](COCc3ccccc3)O[C@@H]2C)N(Cc2ccccc2)C1=O	.	.	/	/	/	/	/	/	/	/
CC1(C)C=Cc2ccc(O)c(C(=O)/C=C/c3ccccc3)c2O1	/	44	/	/	/	/	/	/	18	.
COc1ccc(CNCC#Cc2ccc(C(F)(F)F)cc2)c(OC)c1	.	.	/	/	/	/	/	/	/	/
CCCCCc1ccc(-c2cn(Cc3ccc(C(=O)c4ccccc4)cc3)nn2)cc1	.	.	.	.	.	.	/	/	/	/
COc1cc(CSc2nnnn2-c2ccc(C)cc2)cc(OC)c1OC	.	69	.	96	.	.	98	.	.	54
COC(=O)[C@]12C[C@H](CC(=O)NCCc3ccccc3OC)C(=O)N(Cc3ccc(Cl)cc3Cl)C1=C[C@H](C1CCCC1)O[C@@H]2C	.	.	/	/	/	/	/	/	/	/
COc1ccc(C(=O)N2CCN(c3ccc([N+](=O)[O-])c(NCCc4ccc(OC)c(OC)c4)c3)CC2)cc1	.	39	.	24	.	.	92	.	.	89
Cc1ccc(S(=O)(=O)Nc2ccccc2C(=O)Nc2nc(-c3ccc(F)cc3)cs2)cc1	.	66	.	90	.	.	114	.	.	.
COc1ccc(NC(=O)C2Cc3c(-c4ccc5c(c4)OCO5)ccnc3O2)cc1OC (stereo not drawn)	.	66	.	66	.	.	74	.	.	57
COc1cc(NC(=O)COc2cc(O)c3c(c2)OC(C)(C)CC3=O)cc(OC)c1OC	.	81	.	45	.	.	102	.	.	81
CC(=NNC(=S)N1CCCCC1)c1ccccn1	.	.	.	.	.	.	/	/	/	/
COCCCN1C(=O)[C@H](CC(=O)N2CCSCC2)[C@]2(C(=O)OC)CCCCC=C12	.	.	/	/	/	/	/	/	/	/
COc1ccc(-c2ccc(C(=O)NCc3ccncc3)c3occc23)c(C)c1	.	68.5	.	90.0	.	.	102.6	.	.	55.9
CS(=O)(=O)N1CCN(c2ccccc2NC(=O)c2ccc(Cl)cc2)CC1	.	.	.	/	.	.	.	.	/	/
COC(=O)[C@]12C[C@H](CC(=O)N3CCN(C(=O)C4CC4)CC3)C(=O)N(Cc3ccc(Cl)cc3Cl)C1=C[C@H](C(C)(C)C)O[C@@H]2C	.	.	/	/	/	/	/	/	/	/
COc1ccccc1NS(=O)(=O)c1cc(C(=O)NC2CCN(Cc3ccccc3)CC2)ccc1C	.	68	/	90	/	/	103	.	.	45
